According to the supplement of paper PMC8975748:
Structures can show the parent of a compound that is named as a salt. ± gives the standard deviation of the averaged measurements.

Assays:
[1] = system: Saccharomyces cerevisiae BY4741 SeMeCo community; assay: mean cell size (pixel area) (pixels); higher = larger cells; settings: 10 µM; 24 h; SM minimal medium
Method in brief: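 The test system was a fluorescent Saccharomyces cerevisiae BY4741 community with four plasmids, each restoring one auxotrophy and carrying a fluorescent marker. Cells were grown for 24 h in SM medium with drug at a final 10 µM in 384-well plates, then fixed with paraformaldehyde and imaged by automated confocal microscopy for Harmony analysis of mean cell pixel area per well. Values represent the average of 3 replicates. Same SeMeCo high-content imaging drug screen: Selleck FDA-approved drugs at 10 µM, 24 h in SM medium, 384-well plates, 3 replicates.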

[2] = system: Saccharomyces cerevisiae BY4741 SeMeCo community; assay: z-score of prototroph abundance vs DMSO median; higher = larger share of this subpopulation than in DMSO controls; settings: 10 µM; 24 h; SM minimal medium; subpopulation (auxotrophy): Prototroph
Method in brief: (§1)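 Cells of a Saccharomyces cerevisiae BY4741 community, carrying four plasmids that each restored one auxotrophy and encoded a distinct fluorescent protein, were pre-grown overnight to OD600 1.0 and diluted to 0.3. A 70 µl volume was added to 384-well plates acoustically predosed with library drugs (10 µM final) and grown 24 h in minimal SM medium. After paraformaldehyde fixation, automated confocal microscopy was used, with single-auxotroph fluorescent strains for thresholds and autofluorescence correction. The abundance of each subpopulation was scored as a z-score against the vehicle-well median.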

[3] = system: Saccharomyces cerevisiae BY4741 SeMeCo community; assay: z-score of subpopulation abundance vs DMSO median, subpopulation auxotrophic for L; higher = larger share of this subpopulation than in DMSO controls; settings: 10 µM; 24 h; SM minimal medium; subpopulation (auxotrophy): L
Method in brief: as §1

[4] = system: Saccharomyces cerevisiae BY4741 SeMeCo community; assay: z-score of subpopulation abundance vs DMSO median, subpopulation auxotrophic for U; higher = larger share of this subpopulation than in DMSO controls; settings: 10 µM; 24 h; SM minimal medium; subpopulation (auxotrophy): U
Method in brief: as §1

[5] = system: Saccharomyces cerevisiae BY4741 SeMeCo community; assay: z-score of subpopulation abundance vs DMSO median, subpopulation auxotrophic for H; higher = larger share of this subpopulation than in DMSO controls; settings: 10 µM; 24 h; SM minimal medium; subpopulation (auxotrophy): H
Method in brief: as §1

[6] = system: Saccharomyces cerevisiae BY4741 SeMeCo community; assay: z-score of subpopulation abundance vs DMSO median, subpopulation auxotrophic for LU; higher = larger share of this subpopulation than in DMSO controls; settings: 10 µM; 24 h; SM minimal medium; subpopulation (auxotrophy): LU
Method in brief: as §1

[7] = system: Saccharomyces cerevisiae BY4741 SeMeCo community; assay: z-score of subpopulation abundance vs DMSO median, subpopulation auxotrophic for LM; higher = larger share of this subpopulation than in DMSO controls; settings: 10 µM; 24 h; SM minimal medium; subpopulation (auxotrophy): LM
Method in brief: as §1

[8] = system: Saccharomyces cerevisiae BY4741 SeMeCo community; assay: z-score of subpopulation abundance vs DMSO median, subpopulation auxotrophic for HM; higher = larger share of this subpopulation than in DMSO controls; settings: 10 µM; 24 h; SM minimal medium; subpopulation (auxotrophy): HM
Method in brief: as §1

[9] = system: Saccharomyces cerevisiae BY4741 SeMeCo community; assay: z-score of subpopulation abundance vs DMSO median, subpopulation auxotrophic for HL; higher = larger share of this subpopulation than in DMSO controls; settings: 10 µM; 24 h; SM minimal medium; subpopulation (auxotrophy): HL
Method in brief: as §1

[10] = system: Saccharomyces cerevisiae BY4741 SeMeCo community; assay: z-score of subpopulation abundance vs DMSO median, subpopulation auxotrophic for HLU; higher = larger share of this subpopulation than in DMSO controls; settings: 10 µM; 24 h; SM minimal medium; subpopulation (auxotrophy): HLU
Method in brief: as §1

[11] = system: Saccharomyces cerevisiae BY4741 SeMeCo community; assay: z-score of subpopulation abundance vs DMSO median, subpopulation auxotrophic for HLM; higher = larger share of this subpopulation than in DMSO controls; settings: 10 µM; 24 h; SM minimal medium; subpopulation (auxotrophy): HLM
Method in brief: as §1

[12] = system: Saccharomyces cerevisiae BY4741 SeMeCo community; assay: z-score of subpopulation abundance vs DMSO median, subpopulation auxotrophic for HLUM; higher = larger share of this subpopulation than in DMSO controls; settings: 10 µM; 24 h; SM minimal medium; subpopulation (auxotrophy): HLUM
Method in brief: as §1

[13] = system: Saccharomyces cerevisiae BY4741 SeMeCo community; assay: z-score of subpopulation abundance vs DMSO median, subpopulation auxotrophic for HU; higher = larger share of this subpopulation than in DMSO controls; settings: 10 µM; 24 h; SM minimal medium; subpopulation (auxotrophy): HU
Method in brief: as §1

[14] = system: Saccharomyces cerevisiae BY4741 SeMeCo community; assay: z-score of subpopulation abundance vs DMSO median, subpopulation auxotrophic for HUM; higher = larger share of this subpopulation than in DMSO controls; settings: 10 µM; 24 h; SM minimal medium; subpopulation (auxotrophy): HUM
Method in brief: as §1

[15] = system: Saccharomyces cerevisiae BY4741 SeMeCo community; assay: z-score of subpopulation abundance vs DMSO median, subpopulation auxotrophic for LUM; higher = larger share of this subpopulation than in DMSO controls; settings: 10 µM; 24 h; SM minimal medium; subpopulation (auxotrophy): LUM
Method in brief: as §1

[16] = system: Saccharomyces cerevisiae BY4741 SeMeCo community; assay: z-score of subpopulation abundance vs DMSO median, subpopulation auxotrophic for UM; higher = larger share of this subpopulation than in DMSO controls; settings: 10 µM; 24 h; SM minimal medium; subpopulation (auxotrophy): UM
Method in brief: as §1

SMILES	mean cell size [1]	z-score of prototroph abundance [2]	z-score of subpopulation abundance [3]	z-score of subpopulation abundance [4]	z-score of subpopulation abundance [5]	z-score of subpopulation abundance [6]	z-score of subpopulation abundance [7]	z-score of subpopulation abundance [8]	z-score of subpopulation abundance [9]	z-score of subpopulation abundance [10]	z-score of subpopulation abundance [11]	z-score of subpopulation abundance [12]	z-score of subpopulation abundance [13]	z-score of subpopulation abundance [14]	z-score of subpopulation abundance [15]	z-score of subpopulation abundance [16]
CCn1cc(C(=O)O)c(=O)c2cc(F)c(N3CCNC(C)C3)c(F)c21 (stereo not given) [Lomefloxacin HCl]	12.1 ± 0.14	-1.02	1.02	-0.45	0.73	0.53	1.35	1.66	1.2	1.38	0.25	0.54				
Cc1cc(-c2ccc(/N=N/c3ccc4c(S(=O)(=O)O)cc(S(=O)(=O)O)c(N)c4c3O)c(C)c2)ccc1/N=N/c1ccc2c(S(=O)(=O)O)cc(S(=O)(=O)O)c(N)c2c1O [Evans Blue]	13.5 ± 0.98	-9.18	-1.65	1.78	4.9	4.41		-7.3	8.09	429		-2.52	10.3	-6.59	-5.24	
Cc1cc(C)nc(NS(=O)(=O)c2ccc(N)cc2)n1 [Sulfamethazine]	12.5 ± 0.25			-0.82	0.21	-0.83		0.43	-0.28	0.31	0.59	0.42	-0.43	-0.1	-0.16	-0.43
CN(C)CCCN1c2ccccc2Sc2ccccc21 [Promazine hydrochloride]	12.5 ± 0.15	0.19	-0.38		-0.82	0.52	-0.08	-0.18	-0.82	0.06			-0.69	0.07		-0.02
CC(NCCC(c1ccccc1)c1ccccc1)c1ccccc1 (stereo not given) [Fendiline hydrochloride]	12.1 ± 0.2	1.56	0.03	-0.43	-1.47		-0.45	-1.15	-0.41	-0.27	-0.59	-0.29	-0.97	-0.72	0.05	-1.15
COC(=O)C1=C(C)NC(C)=C(C(=O)OC(C)(C)CN(C)CCC(c2ccccc2)c2ccccc2)C1c1cccc([N+](=O)[O-])c1 (stereo not given) [Lercanidipine]	12.1 ± 0.16	-0.62	1.24	-0.86	2.07	0.17	0.9	0.81	2.31	0.93		1.54	0.16	0.23	0.13	-0.89
O=C(O)C1=C(CSc2nnnn2CS(=O)(=O)O)CS[C@@H]2[C@H](NC(=O)[C@H](O)c3ccccc3)C(=O)N12 [Cefonicid sodium]	12.47 ± 0.07	0.12	-0.08	0.61	0.28		-0.87	-0.77	0.41	0.39	0.46	0.08	0.75	-0.26	-0.25	0.3
Cc1cc(O)cc(C)c1Cl [Chloroxylenol]	12.7 ± 0.17	-1.56	0.85	0.84	0.68	0.64	0.41	0.32	0.81	0.24	0.76	0.12				1.27
CCCCC(=O)O[C@H]1CC[C@H]2[C@@H]3CCc4cc(O)ccc4[C@H]3CC[C@]12C [Estradiol valerate]			-0.51	0.05	-0.49	-0.16	-0.71	-0.23	-0.58	0.43		-0.75	-0.05	0.19	-0.45	
N[C@@H]1CCCCN(c2c(F)cc3c(=O)c(C(=O)O)cn(C4CC4)c3c2Cl)C1 [Besifloxacin HCl]		-0.33	0.15	0.87		0.95	0.38	-0.14	-0.33	0.25		0.22	0.44		-0.19	-0.28
CC(C(=O)O)c1ccc2c(c1)[nH]c1ccc(Cl)cc12 (stereo not given) [Carprofen]	13.82 ± 0.13	3.42		-3.82	3.31	-3.11	-1.27	-2.19	1.64	-0.81	0.84	0.18		-2.82	-1.52	-4.96
CC(C(=O)O)c1ccc2c(c1)CC(=O)c1ccccc1S2 (stereo not given) [Zaltoprofen]		0.63		0.2		-0.2	-0.57	0.46	-0.14	-0.03	0.64	-0.59	-0.7	-0.7	-0.71	-1.01
C=C[C@H]1CN2CC[C@H]1C[C@H]2[C@H](O)c1ccnc2ccc(OC)cc12 [Quinine HCl Dihydrate]		-0.12	-0.67	0.16		-0.08	-0.52	-0.08	-0.28	-0.42		0.6	0.2	0.21	0.52	1.09
CCOC(=O)C1=C(COCCN)NC(C)=C(C(=O)OC)[C@@H]1c1ccccc1Cl [Levamlodipine]	12.5 ± 0.2	3.33		-7.34	2.66	-6.47	3.35	4.13	2.19	-3.25		-1.12		-5.45	-4.52	-8.09
